The results in this text go back to PubChem BioAssay AID2737 (National Center for Advancing Translational Sciences (NCATS), 2010).

Molecules are shown by their SMILES. Activity calls are given as the source filed them.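 How the source made its calls: active means compounds inhibiting cruzain with a measured inhibition constant Ki under 100 µM; inactive means the rest.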

Sequence of Cruzipain (Trypanosoma cruzi) (P25779 123-467 limits assumed): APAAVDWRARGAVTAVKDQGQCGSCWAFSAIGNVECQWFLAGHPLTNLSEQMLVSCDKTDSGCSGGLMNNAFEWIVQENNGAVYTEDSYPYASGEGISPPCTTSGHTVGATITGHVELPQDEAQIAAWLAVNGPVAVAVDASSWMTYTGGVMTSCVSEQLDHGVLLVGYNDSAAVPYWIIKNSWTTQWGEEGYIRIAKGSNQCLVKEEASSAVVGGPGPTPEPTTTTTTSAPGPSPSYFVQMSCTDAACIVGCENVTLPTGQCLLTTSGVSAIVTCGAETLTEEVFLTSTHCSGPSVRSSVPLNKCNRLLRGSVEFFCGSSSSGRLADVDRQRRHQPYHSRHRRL

The assay concerns the target Cruzipain (Trypanosoma cruzi) (UniProt P25779). As to the kind of experiment: Confirmation Competitive Binding Assay for Inhibitors of Cruzain. The conditions noted are these: recombinant cruzain, Z-FR-AMC fluorogenic cleavage, Ki. The method, then:
Cruzain is a cysteine protease from the tropical parasite Trypanosoma cruzi. This assay protocol is for follow-up Ki determination of cruzain inhibitors of interest. Cruzain inhibition was determined using a competitive binding assay. See following references for additional details: Jadhav A, et al. J Med Chem. 2010 Jan 14;53(1):37-51. Mott BT, et al. J Med Chem. 2010 Jan 14;53(1):52-60. Assay Provider: Shoichet, Brian; University of California, San Fancisco Screening Center PI: Austin, C.P. Screening Center: NIH Chemical Genomics Center [NCGC]
Cruzain activity was measured by monitoring the cleavage of the fluorogenic substrate Z-Phe-Arg-aminomethylcoumarin (Z-FR-AMC). All cruzain assays were performed in Sodium Acetate 0.1 M pH 5.5 and in the presence of 5 mM dithiothreitol (DTT). The final concentration of cruzain was 0.4 nM, and the substrate concentration was 2.5 uM (Km = 2 uM), except for Ki determination, when the Z-FR-AMC varied from 0.31 to 20 uM, in two fold increments. Assays were conducted in presence of 0.01% Triton X-100. Assays were followed for five minutes, and activity was calculated based on initial rates. […] Data was analyzed with Prism 4 (GraphPad), and Ki values were determined from Lineweaver-Burk and Dixon plots.
Turning to `O=C(COc1ccccc1Br)NCCc1nc2ccccc2[nH]1`, the Potency was 2 µM (active). Turning to `Cc1ccc(C)c(OCCn2c(CCNC(=O)C3CCCCC3)nc3ccccc32)c1`, the Potency was 2 µM (active).
